Assay outcomes (PubChem BioAssay)
PME-1 inh: PME-1 inhibitors via competitive probe labeling, primary screen, biochemical, fluorescence polarization, FP-Rh probe, HTS | Protein phosphatase methylesterase 1 (Homo sapiens), Q9Y570 | recombinant PME-1 | inhibition, % at 5.9 µM | 0.53% of 320,000 active;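 active = inhibition above the campaign mean of all compounds plus 3 SD, cut at about 26% in these data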;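 note: competitive labeling of PME-1 active site by serine hydrolase directed probe; inhibitors block probe labeling so polarization falls and inhibition rises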
PAFAH1B3 FP inh: PAFAH1B3 enzyme inhibitors, primary screen, biochemical, fluorescence polarization, human; Platelet-activating factor acetylhydrolase IB subunit alpha1 (Homo sapiens), Q15102; recombinant PAFAH1B3, FP-rhodamine probe; inhibition, % at 3.39 µM; 0.28% of 340,000 active; AID 492972, 2010;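 active = inhibition above the screen-wide average of all tested compounds plus 3 SD, cut at about 25% in these data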
Target sequence (Q15102 whole entry, looked up): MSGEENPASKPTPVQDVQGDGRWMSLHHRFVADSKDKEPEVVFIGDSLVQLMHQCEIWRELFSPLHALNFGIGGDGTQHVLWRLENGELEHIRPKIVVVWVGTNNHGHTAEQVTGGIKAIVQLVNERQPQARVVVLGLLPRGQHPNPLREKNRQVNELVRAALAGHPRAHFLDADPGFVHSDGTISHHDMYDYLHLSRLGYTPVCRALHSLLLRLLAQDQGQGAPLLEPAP
pPAFAH FP inh: pPAFAH enzyme inhibitors, primary screen, biochemical, fluorescence polarization, human; 1.5% of 330,000 active; inhibition, % at 3.39 µM; recombinant pPAFAH, FP-rhodamine probe fluorescence polarization;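 active = inhibition above the mean inhibition across the screen plus 3 SD, cut at about 25% in these data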;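 note: inhibitors block binding of the rhodamine activity-based probe so polarization drops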
Fam108B inh: mouse Fam108B serine hydrolase inhibitors, primary screen, counter-screen for RBBP9 inhibitor project, biochemical, fluorescence polarization. recombinant Fam108B, FP-Rh probe fluorescence polarization. inhibition, % at 9.51 µM. 0.33% of 300,000 active. AID 1947, 2009;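 active = inhibition above the screen mean inhibition plus 3 SD, computed separately per campaign, cut at about 18% in these data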;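 note: inhibitors lower polarization as less probe binds the enzyme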
PAFAH2 inh: PAFAH2 enzyme inhibitors, primary screen, biochemical, fluorescence polarization, human. recombinant PAFAH2, FP-rhodamine activity probe. inhibition, % at 3.39 µM. 0.99% of 340,000 active;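 active = inhibition above the mean over all tested compounds plus 3 SD, cut at about 30% in these data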;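 note: inhibitors block probe labeling of enzyme so polarization drops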
PAFAH1B2 FP inh: PAFAH1B2 enzyme inhibitors, primary screen, biochemical, fluorescence polarization, human; recombinant PAFAH1B2, FP-rhodamine activity probe; 1.2% of 340,000 active; inhibition, % at 3.39 µM;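 active = inhibition above the mean of all tested compounds plus 3 SD, cut at about 24% in these data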
Target sequence (P68402 whole entry, looked up): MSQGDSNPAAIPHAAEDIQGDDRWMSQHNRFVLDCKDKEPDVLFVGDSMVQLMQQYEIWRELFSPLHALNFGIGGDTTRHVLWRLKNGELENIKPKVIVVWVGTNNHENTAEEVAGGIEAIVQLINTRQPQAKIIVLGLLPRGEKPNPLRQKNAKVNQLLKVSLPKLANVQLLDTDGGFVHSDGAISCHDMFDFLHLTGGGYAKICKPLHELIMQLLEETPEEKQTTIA
Large screens that a line does not name were inactive. Rows were chosen to be rich in hits. Some 2.8% of all compounds tested hit in one or more screens of this group.

O=C(COc1ccccc1[N+](=O)[O-])Nc1cccc(S(=O)(=O)NC2=NCCCCC2)c1	none
C=CCNC(=S)NCCCCC1NC(=S)N(CC=C)C1=O (stereo not drawn)	none
CC(C)(C)c1ccc(S(=O)(=O)/N=C2\C=C(NS(=O)(=O)c3ccccc3)C(=O)c3ccccc32)cc1	PAFAH1B2 FP inh 41
CC1c2ccccc2N(NC(=O)Cc2ccccc2)C1C (stereo not drawn)	none
O=C(c1ccc(=O)oc1)N1CCCc2ccccc21	pPAFAH FP inh 25, PAFAH2 inh 40
Cc1cc(C)cc(N2C(=O)CC(Sc3ccccc3C(=O)O)C2=O)c1 (stereo not drawn)	none
O=C(COC(=O)c1ccccn1)Nc1ncc(C(F)(F)F)cc1Cl	none
c1ccc(C(c2ccccc2)c2ccn[nH]2)cc1	PAFAH1B2 FP inh 27
Cn1c(=O)oc2cc(S(=O)(=O)Nc3ccc(Cl)cc3)ccc21	none
O=S(=O)(NC1CCCCCCC1)c1ccccc1	none
CCCCc1ccc(C2C3=C(CC(C)(C)CC3=O)NC3=C2C(=O)c2ccccc23)cc1 (stereo not drawn)	pPAFAH FP inh 27
O=C(O)c1sccc1S(=O)(=O)N1CCOCC1	none (no result: Fam108B inh)
COc1ccc(S(=O)(=O)N2CCN(CCc3ccccc3)CC2)cc1	none
Cc1csc(CNc2ncnc3ccc(-c4ccccc4Cl)cc23)c1	pPAFAH FP inh 28.7 (no result: PME-1 inh, Fam108B inh)
O=C1CSC(c2cccc([N+](=O)[O-])c2)N1C1CC2CCC1C2 (stereo not drawn)	PAFAH1B2 FP inh 24
Oc1ccc(N=C/C=C/c2ccc(Br)cc2)cc1-c1nc2ccccc2s1	pPAFAH FP inh 53 (no result: PAFAH1B3 FP inh, PAFAH2 inh, PAFAH1B2 FP inh)
Cc1nc2c(C(=O)NCCc3ccccc3Cl)c[nH]n2c(=O)c1Cl	pPAFAH FP inh 25.2
COCCn1c(C)c(C)c(S(=O)(=O)c2ccccc2)c1N	PAFAH1B3 FP inh 41, PAFAH2 inh 59, PAFAH1B2 FP inh 41
N#Cc1cccc(S(=O)(=O)NNC(=O)C23CC4CC(CC(C4)C2)C3)c1	PAFAH1B2 FP inh 25.6 (no result: PME-1 inh, Fam108B inh)
COc1cc(/C=N/NC(=O)/C(=C\c2ccc([N+](=O)[O-])cc2)NC(=O)c2ccccc2)cc(OC)c1O	none
CCN(CC)c1ccc(N)cc1	none (no result: Fam108B inh)
CN(C(=O)CNC(=O)c1ccc(Br)o1)C1CCCCC1	none
CO/N=C\c1cc(C(=O)c2ccc(Cl)cc2Cl)cn1C	none (no result: PAFAH1B3 FP inh, PAFAH2 inh, PAFAH1B2 FP inh)
C=CCC[C@H](Cc1ccc(F)cc1)C(=O)OC[C@H](Cc1c[nH]c2ccccc12)NC(=O)[C@@H](CC=C)CC(=O)NCCO	pPAFAH FP inh 27.5 (no result: PME-1 inh, Fam108B inh)
Cn1cnc2cc(NCc3ccc(Cl)cc3)ccc21	PAFAH1B2 FP inh 43
Cc1nn(Cc2ccccc2)c(Cl)c1/C=C1\NC(=S)NC1=O	none
O=C1CC(c2cccc(Cl)c2)c2cc3c(cc2N1)CCC3 (stereo not drawn)	pPAFAH FP inh 27.7
N#Cc1ccc(NC(=O)COC(=O)CCNS(=O)(=O)c2ccccc2)cc1	pPAFAH FP inh 29
Cc1c(N=C2C=C(Br)C(=O)C(Br)=C2)c(=O)n(-c2ccccc2)n1C	PAFAH1B2 FP inh 35 (no result: PME-1 inh, pPAFAH FP inh, Fam108B inh)
O=c1c2cc(Br)ccc2[nH]c(=S)n1Cc1ccccn1	none
O=C1CC(c2ccco2)CC(O)=C1C=Nc1cc(Cl)ccc1O (stereo not drawn)	pPAFAH FP inh 34
CCOC(=O)c1c(N)sc(-c2ccccc2)c1C	pPAFAH FP inh 34
COc1ccc(NC(=O)CC2Nc3cc(C)c(C)cc3NC2=O)c([N+](=O)[O-])c1 (stereo not drawn)	pPAFAH FP inh 25.5
COc1ccc2[nH]c(C(=O)O)c(CCN3C(=O)c4ccc(C(=O)O)cc4C3=O)c2c1	none
COCC(COS(N)(=O)=O)C(C)C (stereo not drawn)	none
COc1cccc(/C=N/NC(=O)c2ccc3nc[nH]c3c2)c1O	none
CCc1cc(/C(Cc2cscn2)=N\O)c(O)cc1O	none
COc1ccc2ccccc2c1/C=N/N1C(=O)CSC1=S	none
O=C(CSc1nc(=O)n2ccccc2n1)N1CCCc2ccccc21	none
Cc1cc(Cl)cc(C)c1OCC(=O)N1CCN(c2ncccn2)CC1	none (no result: Fam108B inh)
Cc1cccc(NS(=O)(=O)c2ccc3c(c2)CCC(=O)N3)c1	pPAFAH FP inh 27.9
O=C(NCCc1ccccc1)c1nc(CS(=O)(=O)c2ccc(Cl)cc2)no1	none
CC(=O)N1N=C(c2ccc(Cl)cc2)CC1c1ccco1 (stereo not drawn)	none
Cc1ccccc1NS(=O)(=O)c1ccc(C(=O)NCC2CCCO2)cc1 (stereo not drawn)	pPAFAH FP inh 25
CCN(CC(=O)Nc1c(F)cccc1F)C(=O)c1cccc(S(=O)(=O)N(C)c2ccccc2)c1	none
CC(C(=O)N1CCCC1)N(c1ccccc1)S(C)(=O)=O (stereo not drawn)	none
Cc1ccc(S(=O)(=O)Oc2ccc(/C=C3\C(=N)N4N=C(S(C)(=O)=O)SC4=NC3=O)cc2)cc1	PAFAH1B2 FP inh 60
COc1ccc(N2CCN(C(=O)C3CCN(S(=O)(=O)c4ccc(F)cc4)CC3)CC2)cc1	PME-1 inh 42
Cc1ccc(CC(=O)OCC(=O)NC2CCCC(C)C2C)cc1C (stereo not drawn)	pPAFAH FP inh 29.3, PAFAH2 inh 38.5
CC12OC1C1(O)CCCC1=CC2=O (stereo not drawn)	none (no result: PAFAH1B3 FP inh, PAFAH2 inh, PAFAH1B2 FP inh)
COCCOC(=O)c1c(C)n(C)c2ccc(OC(=O)c3ccco3)cc12	none
N#CC1=C(N)C2=CCCC[C@H]2[C@H](c2ccccc2)C1(C#N)C#N	none
CCOc1ccc(NS(=O)(=O)c2ccc(C(=O)N3CCCC3)cc2)cc1	pPAFAH FP inh 25.2
Cc1ccc(C)c(NS(=O)(=O)c2ccc(OCC(=O)NCC3CCCO3)cc2)c1 (stereo not drawn)	pPAFAH FP inh 28
CCCCCSc1nnc(-c2cc(Br)ccc2N)c(=O)[nH]1	PAFAH1B2 FP inh 27.4
O=C1ON=C(c2ccccc2)/C1=C/c1ccc(OS(=O)(=O)c2ccccc2)cc1	PAFAH1B2 FP inh 101
COc1ccc(-c2csc(Nc3ccc(S(=O)(=O)Nc4cc(C)on4)cc3)n2)cc1	pPAFAH FP inh 27
O=[N+]([O-])c1cc(Cl)ccc1Oc1ccc(-c2nnco2)cc1	none
